Screening data from PubChem.
Giardia FBPA inh: inhibitors of Giardia lamblia fructose-1,6-bisphosphate aldolase. A8B2U2. purified Giardia FBPA. Potency, µM (doses to about 59.6 µM), for inactives: at the top dose activity, negative = inhibition, usual class: inhibitors. 290,000 compounds, 0.71% hits; also: potency is read from the fitted curve at half-maximal effect; % is scaled to controls: 0 for no effect and ±100 for the full control effect; nearly all actives have a fitted effect of over 55% in size
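Giardia FBPA (40 nM reagent) was preincubated 10 min at RT with compound (up to 57.5 uM final), then substrate plus GAPDH/TPI/NAD/arsenate coupling system with diaphorase/resazurin was added; resorufin fluorescence (525/598 nm) was read after 20 min.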
AmpC no deterg: inhibitors of E. coli AmpC beta-lactamase without detergent; 330,000 compounds, 0.52% hits; Potency, µM (top dose mostly 57.1 µM), inactives show at the highest dose activity change, negative = inhibition, actives largely listed as inhibitors; AmpC nitrocefin hydrolysis, absorbance 480 nm, 0.0001% Triton; AID 485341;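 also: potency is read from the fitted curve at half-maximal effect; plate controls were no compound for no effect and no enzyme for full effect; nearly all actives have a fitted effect of over 20% in size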
Target sequence (P00811 whole entry, looked up): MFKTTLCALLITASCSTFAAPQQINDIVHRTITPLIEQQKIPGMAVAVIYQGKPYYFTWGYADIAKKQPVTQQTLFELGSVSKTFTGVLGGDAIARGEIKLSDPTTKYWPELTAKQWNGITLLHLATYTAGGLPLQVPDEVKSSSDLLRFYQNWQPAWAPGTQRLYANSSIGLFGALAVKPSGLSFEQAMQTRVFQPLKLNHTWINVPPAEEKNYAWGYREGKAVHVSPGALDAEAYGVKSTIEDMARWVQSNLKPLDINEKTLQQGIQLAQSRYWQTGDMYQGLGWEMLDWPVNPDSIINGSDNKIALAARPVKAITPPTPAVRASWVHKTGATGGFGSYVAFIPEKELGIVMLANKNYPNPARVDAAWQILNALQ
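AmpC (5.3 nM in the dispensed reagent) in 20 mM phosphate pH 7.0 with 0.01% (detergent screen) or 0.0001% Triton X-100 was preincubated with compounds for 15 min at room temperature. Nitrocefin was then added from an 800 uM solution, and hydrolysis was followed at 480 nm.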
SARS PLpro yeast-1: inhibitors of SARS-CoV papain-like protease in yeast; S. cerevisiae expressing SARS-CoV PLpro, growth rescue; Potency, µM (highest dose often 32.9 µM), for inactives: top-dose activity, positive = growth rescue, actives largely listed as activators; 330,000 compounds, 0.19% hits; AID 485353; calls by dose curve; also: potency is read from the fitted curve at half-maximal effect; 0% is about no effect; nearly all actives have a fitted effect of over 55% in size
AmpC inh detg: AmpC beta-lactamase inhibition with detergent present. P00811. AmpC hydrolysis of nitrocefin, absorbance 480 nm, 0.01% Triton. Potency, µM (doses to about 114 µM), for inactives: top-dose activity change, negative = inhibition, usual class: inhibitors. 370,000 compounds, 0.041% hits. AID 485294;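 also: potency is read from the fitted curve at half-maximal effect; 0% = no-compound wells and -100% = no-enzyme wells; nearly all actives have a fitted effect of over 25% in size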
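AmpC (5.3 nM in the dispensed reagent) in 20 mM phosphate pH 7.0 with 0.01% (detergent screen) or 0.0001% Triton X-100 was preincubated with compounds for 15 min at room temperature. Nitrocefin was then added from an 800 uM solution, and hydrolysis was followed at 480 nm.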
SARS PLpro yeast-2: Validates SARS-CoV PLpro inhibitor hits in yeast. calls only. shares compounds with SARS PLpro yeast-1. 1,000 compounds, 19% hits. AID 652038. yeast expressing SARS-CoV PLpro, growth phenotype rescue; call rule not given here
An asterisk follows results filed as active; i = inactive; ? = inconclusive; . = no result shown; + = active, no number; [ ] = remark or other dose. Sampled rows, rich in hits. Any-hit rate of the full collection: about 1.1%. Unless noted, calls follow the shape of the dose curve; as a rule, active = well fitted curve in the direction sought with a large enough effect; inconclusive = small, poorly fitted or top-dose-only effect, or another doubt; inactive = no such curve, though single readings can be large; an effect the other way counts as inactive or inconclusive.

SMILES	Giardia FBPA inh	AmpC no deterg	SARS PLpro yeast-1	AmpC inh detg	SARS PLpro yeast-2
COc1ccc(C2C3C=CCC(C)C3C(=O)N2Cc2ccccc2)cc1Cl (configuration not stated)	-2%	.	.	.	.
Cc1cc(=O)[nH]c(N/N=C/c2cccc(Br)c2)n1	-20%	-22%	0%	?	.
O=C(Nc1nnc(C2CC2)o1)c1ccc(S(=O)(=O)N2CCc3ccccc3C2)cc1	?	-25%	?	?	?
CCC1CCCCN1S(=O)(=O)c1ccc(C(=O)Nc2nnc(-c3cccs3)o2)cc1 (configuration not stated)	?	-23%	11µM*	-9%	+
COc1ccc2c(c1)NC(c1cccnc1)=NC(c1ccc(F)cc1)=N2	.	.	.	19%	.
Cc1cccc(NC(=O)c2sc(-n3nc(C)c(Cc4ccc5c(c4)OCO5)c3C)nc2C)c1C	.	.	.	8%	.
CNC(=O)N(C1=NCCCCC1)c1ccc(Br)cc1	4%	-22%	.	-6%	i
O=C(CN1CCN(c2ncccn2)CC1)Nc1ccccc1-n1cccc1	?	61%	14µM*	2%	i
C/C(=C\C(=O)c1ccc(C)o1)Nc1ccc2c(c1)OCO2	?	-14%	?	-9%	i
Cc1ccc(CNC(=O)/C=C/c2ccc(Br)o2)cc1	0%	-57%	.	?	i
Cc1ccc(Cl)cc1NC(=O)Nc1cccc(OCc2cc(=O)n3ccccc3n2)c1	.	.	.	-8%	.
OC[C@H]1OC(O)(CN2CCOCC2)[C@H](O)[C@@H]1O (some centres not stated)	5%	.	.	.	.
CC(=O)Nc1ccc(C(=O)OCc2ccc(Br)cc2)cc1	8%	10%	-69%	-5%	.
O=[N+]([O-])c1ccc(Nc2ccccc2)c2nonc12	1%	-20%	-4%	-4%	.
COc1cc(/C=N/n2c(SC)nnc(C(C)(C)C)c2=O)ccc1O	2%	-24%	16µM*	-13%	i
CCCCNc1cc(C)nc(N2CCOCC2)n1	2%	-3%	?	-8%	i
COc1ccc(C2Nc3ccccc3C(=O)N2O)cc1CN1CCOCC1 (configuration not stated)	-20%	-11%	22µM*	-1%	i
CCOc1ccc(S(=O)(=O)NCCC(=O)NCCOc2ccccc2)cc1	.	-11%	?	-10%	i
CCOCCCn1c(N)c(C(=O)Nc2sc3c(c2C(=O)OC)CCCC3)c2nc3ccccc3nc21	?	12%	?	5%	?
CC(=O)Nc1ccc(S(=O)(=O)N2CCC(n3c(C(F)(F)F)nc4cccnc43)CC2)cc1	.	.	.	0%	.
COc1cc2c(cc1OC)C(COc1cc(C)cc(C)c1)N(C(=O)C(C)(C)C)CC2 (configuration not stated)	.	.	.	4%	.
Cc1ccc(C)c(-c2ccc(C(=O)O)o2)c1	-13%[136 µM]	.	.	.	.
CC(=O)Nc1ccc(S(=O)(=O)NCc2cccn2Cc2cccc(C)c2)cc1	.	.	.	-1%	.
CC1=C(C(=O)N2CCc3ccccc32)C2(CCC(C)CC2)OC1=O (configuration not stated)	9%	30%	?	-6%	i
Cc1ccc(O)c(-c2[nH]ncc2C(=O)c2ccc(Cl)cc2)c1	1%	-29%	-1%	1%	.
SMILES	Giardia FBPA inh	AmpC no deterg	SARS PLpro yeast-1	AmpC inh detg	SARS PLpro yeast-2
C[C@H](N)[C@H](O)c1cccc(O)c1	-4%[21.7 µM]	.	.	.	.
CCN(CC(=O)Nc1ccc(NC(C)=O)cc1)C(=O)/C=C/c1c(C)nn(-c2ccc(F)cc2)c1C	.	76%	?	-2%	i
CCOC(=O)N1CCC(NC(=O)CCC(=O)N2CC(C)Oc3ccc(C)cc32)CC1 (configuration not stated)	4%	2%	-1%	-2%	.
COc1ccccc1C(=O)NCC(=O)OC(C)C(=O)NC(=O)NC1CCCCC1 (configuration not stated)	5%	19%	?	1%	i
O=C(N/N=C/c1cc2c3c(c1O)CCCN3CCC2)c1ccccc1O	?	-25%	2.8µM*	-11%	?
CCOC(=O)N1CCC(NC(=O)c2ccc3c(c2)N(Cc2ccccc2)C(=O)c2ccccc2S3(=O)=O)CC1	.	.	.	0%	.
O=C(Oc1ccc(=O)n(-c2ccccc2)n1)c1ccc(Cl)cc1	0%	-7%	-2%	?	.
NC(=S)N/N=C/C=C/c1ccccc1	-26%	-20%	1.6µM*	-5%	+
